Source: PubChem BioAssay (EPA / NIEHS)
Inconclusive results are not listed. Activity calls are given as the source filed them. How the source made its calls: active means hit-call score of the fitted dose curve at least 0.9, where 1 is the maximum; inconclusive means response in the unintended direction; inactive means score below 0.9.

Biological target: Cellular tumor antigen p53 (Homo sapiens) (UniProt P04637)
Sequence (P04637 whole entry, looked up): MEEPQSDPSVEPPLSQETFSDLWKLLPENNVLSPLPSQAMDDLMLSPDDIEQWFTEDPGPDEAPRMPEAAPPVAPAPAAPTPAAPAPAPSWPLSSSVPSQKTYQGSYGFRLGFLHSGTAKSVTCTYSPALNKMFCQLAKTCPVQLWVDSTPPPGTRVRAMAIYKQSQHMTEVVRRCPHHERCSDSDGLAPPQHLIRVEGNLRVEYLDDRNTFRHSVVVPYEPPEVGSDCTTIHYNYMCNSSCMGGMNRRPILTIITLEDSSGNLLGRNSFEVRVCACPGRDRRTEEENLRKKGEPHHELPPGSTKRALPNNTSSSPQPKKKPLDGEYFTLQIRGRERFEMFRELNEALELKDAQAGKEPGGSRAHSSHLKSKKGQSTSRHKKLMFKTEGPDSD
Experiment: TOX21_p53_BLA_p3_ratio: Tox21 HCT-116 p53 Agonism Beta-lactamase Assay, Ratio, Phase 3 (AID 2283596)
In short: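 HCT116 p53-bla cells (4000/well) given compound in DMSO (217-fold dilution) after 5 h, incubated 16 h at 37C. CCF4-AM substrate 2 h at room temperature; 460/530 nm emission ratio, gain fitted against DMSO.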
With `COc1nc(C)nc(NC(=O)NS(=O)(=O)c2ccccc2OCCCl)n1` the outcome was “inactive”.
For `CCSC(=O)N(CC(C)C)CC(C)C`, the outcome was “inactive”.
With `CCCCCCC(C)OC(=O)COc1nc(F)c(Cl)c(N)c1Cl` (stereo unspecified) the outcome was “inactive”.
For `CCCN(CCC)c1c([N+](=O)[O-])cc(C(F)(F)F)c(N)c1[N+](=O)[O-]`, the AC50 was 81.1 µM (active).
For `COC(=O)c1ccccc1C(=O)O`, the outcome was “inactive”.
In the case of `O=C(O)C1(C(=O)Nc2ccc(Cl)cc2Cl)CC1`, the outcome is reported as “inactive”.
With `CCCCOC(=O)C(C)Oc1ccc(Oc2ccc(C(F)(F)F)cn2)cc1` (stereo unspecified) the outcome was “inactive”.
With `CCCOC(=O)NCCCN(C)C` the outcome was “inactive”.
In the case of `CC(C)(C)[C@@H](O)[C@@H](Cc1ccc(Cl)cc1)n1cncn1`, the outcome is reported as “inactive”.
With `CCCN(CCC)C(=O)SCC` the outcome was “inactive”.
For `CCCOC(=O)c1ccc(C(=O)OCCC)nc1`, the outcome was “inactive”.
With `CCOC(=O)NCCOc1ccc(Oc2ccccc2)cc1` the outcome was “inactive”.
For `CCCCOC(=O)[C@@H](C)Oc1ccc(Oc2ccc(C(F)(F)F)cn2)cc1`, the outcome was “inactive”.
In the case of `Cc1nn(C)c(Oc2ccccc2)c1C=NOCc1ccc(C(=O)OC(C)(C)C)cc1`, the outcome is reported as “inactive”.
In the case of `OB(O)O`, the outcome is reported as “inactive”.
For `CCNc1nc(N)nc(Cl)n1`, the outcome was “inactive”.

Tested on: not listed separately
Experiment: TOX21_p53_BLA_p4_viability: Viability Assessment in the Tox21 HCT-116 p53 Agonism Beta-lactamase Assay, Phase 4 (AID 2283597);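 further: hits lower the luminescence signal meaning cytotoxicity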
In short: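 We seeded HCT116 p53 reporter cells at 4000/well and waited 5 h. We then added compounds in DMSO at a 217-fold dilution and incubated for 16 h. Viability was read as CellTiter-Glo luminescence after 30 min at RT.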
With `COc1nc(C)nc(NC(=O)NS(=O)(=O)c2ccccc2OCCCl)n1` the outcome was “inactive”.
With `CCSC(=O)N(CC(C)C)CC(C)C` the outcome was “inactive”.
For `CCC(C)OC(=O)N1CCCCC1CCO` (stereo unspecified), the outcome was “inactive”.
With `CCCCCCC(C)OC(=O)COc1nc(F)c(Cl)c(N)c1Cl` (stereo unspecified) the AC50 was 76.9 µM (active).
For `CCCN(CCC)c1c([N+](=O)[O-])cc(C(F)(F)F)c(N)c1[N+](=O)[O-]`, the AC50 was 20.7 µM (active).
With `COC(=O)c1ccccc1C(=O)O` the outcome was “inactive”.
In the case of `O=C(O)C1(C(=O)Nc2ccc(Cl)cc2Cl)CC1`, the outcome is reported as “inactive”.
With `CCCCOC(=O)C(C)Oc1ccc(Oc2ccc(C(F)(F)F)cn2)cc1` (stereo unspecified) the outcome was “inactive”.
In the case of `CC(C)(C)[C@@H](O)[C@@H](Cc1ccc(Cl)cc1)n1cncn1`, the outcome is reported as “inactive”.
For `CCCN(CCC)C(=O)SCC`, the outcome was “inactive”.
With `CCCOC(=O)c1ccc(C(=O)OCCC)nc1` the outcome was “inactive”.
With `CCOC(=O)COc1cc(-n2ncc(C(F)(F)F)c(C)c2=O)c(F)cc1Cl` the outcome was “inactive”.
In the case of `CCOC(=O)NCCOc1ccc(Oc2ccccc2)cc1`, the outcome is reported as “inactive”.
For `COC(=O)c1ccc(I)cc1S(=O)(=O)NC(=O)Nc1nc(C)nc(OC)n1`, the outcome was “inactive”.
For `Cc1nn(C)c(Oc2ccccc2)c1C=NOCc1ccc(C(=O)OC(C)(C)C)cc1`, the outcome was “inactive”.
With `OB(O)O` the outcome was “inactive”.
In the case of `COC(=O)CSc1cc(N=c2sc(=O)n3n2CCCC3)c(F)cc1Cl`, the outcome is reported as “inactive”.

Biological target: Cellular tumor antigen p53 (Homo sapiens) (UniProt P04637)
Experiment: TOX21_p53_BLA_p5_ratio: Tox21 HCT-116 p53 Agonism Beta-lactamase Assay, Ratio, Phase 5 (AID 2283599)
In short: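 HCT-116 cells carrying a p53-inducible beta-lactamase reporter were seeded at 4000 cells/well and dosed after 5 h with compound in DMSO (217-fold dilution). After 16 h at 37C, CCF4-AM substrate was added for 2 h, and the 460/530 nm emission ratio was scored as gain-of-signal versus DMSO.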
For `COc1nc(C)nc(NC(=O)NS(=O)(=O)c2ccccc2OCCCl)n1`, the outcome was “inactive”.
With `CCSC(=O)N(CC(C)C)CC(C)C` the outcome was “inactive”.
For `CCCCCCC(C)OC(=O)COc1nc(F)c(Cl)c(N)c1Cl` (stereo unspecified), the outcome was “inactive”.
For `CCCN(CCC)c1c([N+](=O)[O-])cc(C(F)(F)F)c(N)c1[N+](=O)[O-]`, the AC50 was 67.5 µM (active).
With `O=C(O)C1(C(=O)Nc2ccc(Cl)cc2Cl)CC1` the outcome was “inactive”.
In the case of `CCCCOC(=O)C(C)Oc1ccc(Oc2ccc(C(F)(F)F)cn2)cc1` (stereo unspecified), the outcome is reported as “inactive”.
In the case of `CCCOC(=O)NCCCN(C)C`, the outcome is reported as “inactive”.
With `CCCOC(=O)c1ccc(C(=O)OCCC)nc1` the outcome was “inactive”.
For `CCOC(=O)NCCOc1ccc(Oc2ccccc2)cc1`, the outcome was “inactive”.
With `COC(=O)c1ccc(I)cc1S(=O)(=O)NC(=O)Nc1nc(C)nc(OC)n1` the outcome was “inactive”.
In the case of `Cc1nn(C)c(Oc2ccccc2)c1C=NOCc1ccc(C(=O)OC(C)(C)C)cc1`, the outcome is reported as “inactive”.
For `OB(O)O`, the outcome was “inactive”.
In the case of `CCOC(=O)C(C)Oc1ccc(Oc2nc3ccc(Cl)cc3o2)cc1` (stereo unspecified), the outcome is reported as “inactive”.
With `CCNc1nc(N)nc(Cl)n1` the outcome was “inactive”.

Tested on: not listed separately
Experiment: TOX21_p53_BLA_p5_viability: Viability Assessment in the Tox21 HCT-116 p53 Agonism Beta-lactamase Assay, Phase 5 (AID 2283600)
In short: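 Compounds, pinned from DMSO at 217-fold dilution, were left on the cells for 16 h. The viability endpoint was ATP content measured by CellTiter-Glo luminescence, where falling signal reflects cytotoxicity.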
In the case of `CCC(C)OC(=O)N1CCCCC1CCO` (stereo unspecified), the outcome is reported as “inactive”.
For `CCCCCCC(C)OC(=O)COc1nc(F)c(Cl)c(N)c1Cl` (stereo unspecified), the outcome was “inactive”.
For `CCCN(CCC)c1c([N+](=O)[O-])cc(C(F)(F)F)c(N)c1[N+](=O)[O-]`, the AC50 was 21.4 µM (active).
In the case of `COC(=O)c1ccccc1C(=O)O`, the outcome is reported as “inactive”.
In the case of `O=C(O)C1(C(=O)Nc2ccc(Cl)cc2Cl)CC1`, the outcome is reported as “inactive”.
In the case of `CCCCOC(=O)C(C)Oc1ccc(Oc2ccc(C(F)(F)F)cn2)cc1` (stereo unspecified), the outcome is reported as “inactive”.
For `CCCOC(=O)NCCCN(C)C`, the outcome was “inactive”.
For `CC(C)(C)[C@@H](O)[C@@H](Cc1ccc(Cl)cc1)n1cncn1`, the outcome was “inactive”.
In the case of `CCCN(CCC)C(=O)SCC`, the outcome is reported as “inactive”.
In the case of `CCOC(=O)NCCOc1ccc(Oc2ccccc2)cc1`, the outcome is reported as “inactive”.
For `COC(=O)c1ccc(I)cc1S(=O)(=O)NC(=O)Nc1nc(C)nc(OC)n1`, the outcome was “inactive”.
For `CCCCOC(=O)[C@@H](C)Oc1ccc(Oc2ccc(C(F)(F)F)cn2)cc1`, the outcome was “inactive”.
In the case of `Cc1nn(C)c(Oc2ccccc2)c1C=NOCc1ccc(C(=O)OC(C)(C)C)cc1`, the outcome is reported as “inactive”.
For `CCOC(=O)C(C)Oc1ccc(Oc2nc3ccc(Cl)cc3o2)cc1` (stereo unspecified), the outcome was “inactive”.
For `COC(=O)CSc1cc(N=c2sc(=O)n3n2CCCC3)c(F)cc1Cl`, the outcome was “inactive”.
With `CCNc1nc(N)nc(Cl)n1` the outcome was “inactive”.

Biological target: Cellular tumor antigen p53 (Homo sapiens) (UniProt P04637)
Experiment: TOX21_p53_BLA_p4_ratio: Tox21 HCT-116 p53 Agonism Beta-lactamase Assay, Ratio, Phase 4 (AID 2283601)
In short: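 HCT116 cells carrying an inducible beta-lactamase reporter were plated at 4000 cells/well, rested 5 h, then exposed to compounds in DMSO (217-fold dilution) for 16 h at 37C. CCF4-AM substrate was loaded 2 h at room temperature; 460/530 nm emission ratio scored gain-of-signal versus DMSO.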
For `COc1nc(C)nc(NC(=O)NS(=O)(=O)c2ccccc2OCCCl)n1`, the outcome was “inactive”.
For `CCSC(=O)N(CC(C)C)CC(C)C`, the outcome was “inactive”.
For `CCC(C)OC(=O)N1CCCCC1CCO` (stereo unspecified), the outcome was “inactive”.
For `CCCCCCC(C)OC(=O)COc1nc(F)c(Cl)c(N)c1Cl` (stereo unspecified), the AC50 was 87.2 µM (active).
With `CCCN(CCC)c1c([N+](=O)[O-])cc(C(F)(F)F)c(N)c1[N+](=O)[O-]` the AC50 was 44.2 µM (active).
With `O=C(O)C1(C(=O)Nc2ccc(Cl)cc2Cl)CC1` the AC50 was 46.1 µM (active).
In the case of `CCCCOC(=O)C(C)Oc1ccc(Oc2ccc(C(F)(F)F)cn2)cc1` (stereo unspecified), the outcome is reported as “inactive”.
For `CCCOC(=O)NCCCN(C)C`, the outcome was “inactive”.
In the case of `CC(C)(C)[C@@H](O)[C@@H](Cc1ccc(Cl)cc1)n1cncn1`, the outcome is reported as “inactive”.
For `CCCN(CCC)C(=O)SCC`, the outcome was “inactive”.
With `CCCOC(=O)c1ccc(C(=O)OCCC)nc1` the outcome was “inactive”.
In the case of `CCOC(=O)COc1cc(-n2ncc(C(F)(F)F)c(C)c2=O)c(F)cc1Cl`, the outcome is reported as “inactive”.
For `CCOC(=O)NCCOc1ccc(Oc2ccccc2)cc1`, the outcome was “inactive”.
For `COC(=O)c1ccc(I)cc1S(=O)(=O)NC(=O)Nc1nc(C)nc(OC)n1`, the outcome was “inactive”.
For `CCCCOC(=O)[C@@H](C)Oc1ccc(Oc2ccc(C(F)(F)F)cn2)cc1`, the outcome was “inactive”.
With `Cc1nn(C)c(Oc2ccccc2)c1C=NOCc1ccc(C(=O)OC(C)(C)C)cc1` the outcome was “inactive”.
With `OB(O)O` the outcome was “inactive”.
For `CCNc1nc(N)nc(Cl)n1`, the outcome was “inactive”.
